PubChem BioAssay (Tox21)
Inconclusive results are not listed. Activity calls are given as the source filed them. Calls follow the shape of the dose curve; as a rule, active = well fitted inhibition curve with a large enough effect in the repeat runs; inconclusive = weak or mixed curves; inactive = no such curve, though single readings can be large or run the other way.

molecular target: Cytochrome P450 1A2 (Homo sapiens) (UniProt P05177); assay: Cytochrome P450 Family 1 Subfamily A Member 2 (CYP1A2) small molecule antagonists: luciferase reporter qHTS assay (AID 1671199); conditions: P450-Glo CYP1A2 enzyme, luciferin luminescence, 1 h; series mostly up to 115 µM; activity change, negative = inhibition: at the top concentration; also: nearly all actives have a fitted effect of over 50% in size
How it was run: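 P450-Glo CYP1A2 enzyme–proluciferin substrate mix with compound 10 min at room temperature, then NADPH regeneration 1 h at room temperature. Luciferin detection reagent added, luminescence read after 20 min; furafylline positive control.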
% is scaled to controls: 0 for no effect and ±100 for the full control effect; potency is read from the fitted curve at half-maximal effect.

Cytochrome P450 1A2 (Homo sapiens), sequence (P05177 whole entry, looked up): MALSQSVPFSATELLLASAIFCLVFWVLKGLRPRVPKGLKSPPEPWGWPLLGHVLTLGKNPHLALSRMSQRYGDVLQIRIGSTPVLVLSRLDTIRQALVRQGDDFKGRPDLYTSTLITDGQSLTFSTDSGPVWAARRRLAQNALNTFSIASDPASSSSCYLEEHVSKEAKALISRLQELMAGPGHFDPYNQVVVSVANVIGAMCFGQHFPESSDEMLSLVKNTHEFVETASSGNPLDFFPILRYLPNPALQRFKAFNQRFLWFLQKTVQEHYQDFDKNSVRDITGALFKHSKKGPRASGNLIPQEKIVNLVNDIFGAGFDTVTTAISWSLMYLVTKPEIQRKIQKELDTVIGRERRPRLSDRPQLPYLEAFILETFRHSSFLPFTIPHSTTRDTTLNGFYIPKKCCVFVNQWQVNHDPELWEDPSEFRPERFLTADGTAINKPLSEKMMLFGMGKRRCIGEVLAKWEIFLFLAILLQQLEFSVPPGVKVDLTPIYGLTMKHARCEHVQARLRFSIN

SMILES	activity change, negative = inhibition	Potency
C=CC(=O)OCC(Br)CBr (stereo not given)	-5.48% (inactive)	
O=C1C=CC(=O)N1c1cccc(N2C(=O)C=CC2=O)c1		15.9 µM (active)
Clc1cccc(Cl)n1	-21.3% (inactive)	
O=C(Nc1ccc([N+](=O)[O-])cc1)Nc1ccc([N+](=O)[O-])cc1 (tested in a mixture with another compound)	-9.37% [at 53 µM] (inactive)	
C/C=C/C(=O)C1=C(C)C=CCC1(C)C	-7.38% (inactive)	
CCOc1ccc([N+](=O)[O-])cc1		32.2 µM (active)
CC(C)(c1ccc(Oc2ccc(N)cc2)cc1)c1ccc(Oc2ccc(N)cc2)cc1	-18% (inactive)	
CCCCCCCCSCc1cc(C)c(O)c(CSCCCCCCCC)c1		25.2 µM (active)
CCNc1nc(NC(C)(C)C)nc(OC)n1		20 µM (active)
CC(Cc1ccc(O)c(O)c1)C(C)Cc1ccc(O)c(O)c1 (stereo not given)	-29.5% (inactive)	
CC/C=C(\C)C=O		39.9 µM (active)
Cn1c(=O)[nH]c2ncn(C)c2c1=O	-15.9% (inactive)	
CCC(O)CO (stereo not given)	-13.1% (inactive)	
COc1c(Br)cc(Br)c(C)c1Br		3.56 µM (active)
NC(=O)C1CO1 (stereo not given)	-6.17% (inactive)	
c1ccc(-c2ccccc2-c2ccccc2)cc1		3.17 µM (active)
[Cl][Sc]([Cl])[Cl]	-9.19% (inactive)	
C=CC(=O)O[C@H]1C[C@@H]2CC[C@@]1(C)C2(C)C	-19.4% (inactive)	
C1CCSC1	-15.5% (inactive)	
COc1cc(C(C)C)ccc1C	-17.4% [at 23.6 µM] (inactive)	

SMILES	activity change, negative = inhibition	Potency
CCCCCCCCCCCCS(=O)(=O)Cl	5.89% [at 23.6 µM] (inactive)	
CCCCCCCCCC[N+](C)(CCCCCCCCCC)CCC[Si](OC)(OC)OC		20 µM (active)
O=C1CCCCCCCCCCCCCC1	-23.2% (inactive)	
CC(=O)CC(N)=O	-2.09% (inactive)	
N#CCCOCCC#N	-1.53% (inactive)	
O=C(O)CN(CCCN(CC(=O)O)CC(=O)O)CC(=O)O	-0.26% [at 23.6 µM] (inactive)	
CN(C[C@@H](CC[N+]12CCC(C3CCCCC3)(CC1)CC2)c1ccc(Cl)c(Cl)c1)C(=O)c1cc(C(F)(F)F)cc(C(F)(F)F)c1		71 µM (active)
CCCC(C)C=O (stereo not given)	-10.1% (inactive)	
C/C=C/C(=O)OCC(C)C	-22.5% (inactive)	
[Cl][Eu]([Cl])[Cl]	-16.1% (inactive)	
C=C[Si](C)(C)Cl	-9.04% [at 10.5 µM] (inactive)	
C=C(C)C1CCC(C)CC1O (stereo not given)	-2.5% (inactive)	
Clc1ccc2c(Cl)ccnc2c1		5.64 µM (active)
SC1CCCCC1	-16.4% (inactive)	
CC(C)c1ccc2sc3ccccc3c(=O)c2c1		7.1 µM (active)
COc1cccc(-c2ccc(/C=C\CN3CCCCCC3)cc2Cl)c1		56.1 µM (active)
CCc1c(C)cc(N)c(CC)c1N		20 µM (active)
CC1=CC[C@@H](C(C)(C)O)CC1	-12.7% (inactive)	
CCOC(=O)[C@H](C)O	-17.9% (inactive)	
O=C1OC(=O)c2cc(-c3ccc4c(c3)C(=O)OC4=O)ccc21		35.6 µM (active)
